APE1 inh: qHTS Assay for Inhibitors of the Human Apurinic/apyrimidinic Endonuclease 1 (APE1); DNA repair nuclease/redox regulator APEX1 (Homo sapiens), P27695; recombinant APE1, TAMRA/BHQ-2 abasic DNA cleavage fluorescence; Potency, µM (series often up to 65.8 µM), for inactives: top-dose activity change, negative = inhibition, most hits filed as inhibitors; 350,000 tested, 0.35% active; AID 2517, 2012;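 note: plate controls were vehicle for no effect and reference inhibitor for full effect; nearly all actives have a fitted effect of over 55% in size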
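APE1 at 0.75 nM final was preincubated with compound 15 min at room temperature, then 50 nM double-stranded THF abasic-site substrate (5'-TAMRA/3'-BHQ-2) was added. Fluorescence (ex 525/em 598 nm) was read kinetically; third-minus-first read gave activity.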
BLM helicase inh: qHTS Assay for Inhibitors of Bloom's syndrome helicase (BLM) | recombinant BLM DNA unwinding, fluorescence dequenching | 350,000 tested, 0.2% active | RecQ-like DNA helicase BLM (Homo sapiens), P54132 | AID 2528, 2010 | Potency, µM (series often up to 56.1 µM), for the others: at the top dose activity change, negative = inhibition, most hits filed as inhibitors;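 note: plate controls were vehicle for no effect and no enzyme for full effect; nearly all actives have a fitted effect of over 35% in size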
KAT2A inh: qHTS Assay for Inhibitors of GCN5L2; Histone acetyltransferase KAT2A (Homo sapiens), Q92830; GCN5L2 HAT assay, ThioGlo1 CoA-SH fluorescence; Potency, µM (highest dose often 58.9 µM), for the others: at the highest dose activity change, negative = inhibition, usual class: inhibitors; 390,000 tested, 0.21% active
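Enzyme at 20nM final was mixed with library compounds for 15 min at room temperature. Peptide H3(1-25) at 75uM, acetyl-CoA at 70uM and ThioGlo1 at 50uM were then added. Plates were read immediately and after 20 min (Ex340nm/Em540nm).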
L3MBTL1 inh: qHTS Assay for the Inhibitors of L3MBTL1 | Lethal(3)malignant brain tumor-like protein 1 (Homo sapiens), Q9Y468 | AlphaScreen L3MBTL1–H3K9me1 peptide binding | Potency, µM (doses to about 57.1 µM), for the others: top-dose activity, negative = inhibition, actives largely listed as inhibitors | 230,000 tested, 0.66% active | AID 485360, 2010; note: nearly all actives have a fitted effect of over 60% in size
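AlphaScreen proximity signal between nickel-chelate acceptor and streptavidin donor beads (final 10 ug/mL) reports binding of 50 nM L3MBTL1 to 75 nM biotin-H3 K9me1 peptide; complex incubated with compounds 30 min at room temperature; cefsulodin titration as control.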
KDM4E inh: qHTS Assay for Inhibitors of Human Jumonji Domain Containing 2E (JMJD2E). Lysine-specific demethylase 4E (Homo sapiens), B2RXH2. 230,000 tested, 1.6% active. JMJD2E catalytic domain, FDH-coupled NADH fluorescence (FDH is formaldehyde dehydrogenase). Potency, µM (titrated, usually from 57.1 µM), inactives show top-dose activity change, negative = inhibition, actives largely listed as inhibitors. AID 2147, 2009; active = well fitted inhibition curve with a large enough effect, not every such curve was filed as active; inconclusive = small, poorly fitted or top-dose-only effect, or another doubt; inactive = no such curve, though single readings can be large or run the other way;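 note: 0% = wells with enzyme and -100% = buffer wells without enzyme; nearly all actives have a fitted effect of over 50% in size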
RECQ1 inh: qHTS Assay for Inhibitors of RecQ-Like Dna Helicase 1 (RECQ1) | ATP-dependent DNA helicase Q1 (Homo sapiens), P46063 | RECQ1 DNA unwinding, red fluorescence kinetic read | Potency, µM (top dose mostly 57.3 µM), inactives show top-dose activity, negative = inhibition, usual class: inhibitors | 240,000 tested, 0.54% active | AID 2549, 2010;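 note: plate controls were vehicle for no effect and no enzyme for full effect; nearly all actives have a fitted effect of over 30% in size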
Target sequence (P46063 whole entry, looked up): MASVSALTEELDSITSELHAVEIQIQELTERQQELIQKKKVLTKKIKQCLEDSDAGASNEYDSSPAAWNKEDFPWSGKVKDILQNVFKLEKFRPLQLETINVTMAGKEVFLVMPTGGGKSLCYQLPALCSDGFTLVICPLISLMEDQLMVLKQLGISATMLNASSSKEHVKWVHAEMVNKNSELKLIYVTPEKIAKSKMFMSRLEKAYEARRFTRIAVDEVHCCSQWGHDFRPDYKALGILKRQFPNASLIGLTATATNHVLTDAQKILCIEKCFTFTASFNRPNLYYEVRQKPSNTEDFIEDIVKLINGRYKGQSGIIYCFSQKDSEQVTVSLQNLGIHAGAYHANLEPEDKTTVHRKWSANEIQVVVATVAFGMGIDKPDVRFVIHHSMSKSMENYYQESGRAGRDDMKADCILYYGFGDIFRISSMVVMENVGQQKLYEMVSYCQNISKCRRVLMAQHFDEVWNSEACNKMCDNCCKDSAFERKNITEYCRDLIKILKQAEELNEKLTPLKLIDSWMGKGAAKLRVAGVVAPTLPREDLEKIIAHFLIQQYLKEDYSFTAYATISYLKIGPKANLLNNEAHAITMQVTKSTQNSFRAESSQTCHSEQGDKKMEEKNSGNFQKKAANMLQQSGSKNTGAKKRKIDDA
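RECQ1T1 50 nM; forked duplex (20 bp + 30-nt ss tails) 200 nM, ATP 2 mM final; pH 8.0, 2 mM MgCl2, 2.5 ug/ml poly(dI-dC); 15 min compound preincubation; discontinuous kinetic read over 2 h at RT.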
* marks the source's active call; other numbers are inactive results; ! = not confirmed by another sample; [ ] = another dose, or the depositor's remark. The full list was thinned out, with hits kept by preference. Unless noted, calls come from the whole dose curve; as a rule, active = well fitted curve in the direction sought with a large enough effect; inconclusive = small, poorly fitted or top-dose-only effect, or another doubt; inactive = no such curve, though single readings can be large; an effect the other way counts as inactive or inconclusive. Unless noted, % is set by controls: 0 for no effect and ±100 for the full control effect; potency is the fitted concentration of half-maximal effect.

How did O=C(Nc1ccc(Br)cc1F)N1CCC2(CC1)Oc1ccccc1C(=O)N2Cc1ccccc1F do in these assays?
BLM helicase inh: -7%; KAT2A inh: -5%

What do the screens show for `O=C(N/N=C\c1ccc(-c2ccccc2[N+](=O)[O-])o1)C1COc2ccccc2O1` (centres undefined)?
APE1 inh: -3%; BLM helicase inh: -11%; KAT2A inh: 0%; L3MBTL1 inh: -15%; KDM4E inh: -1%; RECQ1 inh: -12%

What do the screens show for `CCCCCCCCCCCCCCCC(=O)N[C@@H](COP(=O)(O)O)C(=O)O`?
APE1 inh: -2%; BLM helicase inh: -20%; KAT2A inh: 1.6µM*; KDM4E inh: 6%; RECQ1 inh: inconclusive

What do the screens show for `CN=c1scc(-c2cccs2)n1/N=C/c1ccccc1O`?
APE1 inh: 3%; BLM helicase inh: -1%; KAT2A inh: -13%; L3MBTL1 inh: -25%; KDM4E inh: -1%; RECQ1 inh: -7%

Results for O=C(O)CSc1cc(NS(=O)(=O)c2ccc(Cl)cc2)c2ccccc2c1O ?
APE1 inh: 60%; BLM helicase inh: 25µM*; KAT2A inh: 55%

What do the screens show for `O=[N+]([O-])c1ccc(O)c2cccnc12`?
APE1 inh: -3%; BLM helicase inh: -5%; KAT2A inh: -9%; KDM4E inh: -11%; RECQ1 inh: -5%

What do the screens show for `Oc1cc(Nc2cccnc2)cc2cccnc12`?
APE1 inh: 25%; KAT2A inh: -7%; L3MBTL1 inh: 32µM*

How did CC(C)(C)c1ccc2c(c1)OC(C(=O)N/N=C\c1ccc(-c3cccc(C(=O)O)c3)o1)CO2 (centres undefined) do in these assays?
APE1 inh: inconclusive; BLM helicase inh: -8%; KAT2A inh: -22%; L3MBTL1 inh: 16µM*; KDM4E inh: inconclusive; RECQ1 inh: -1%

Results for O=C(Nc1ccc(Oc2ccccc2)nc1)C1CCCCN1Cc1ccc(OCCO)cc1 (centres undefined) ?
APE1 inh: 35%; BLM helicase inh: -2%; KAT2A inh: 0%

What do the screens show for `CCOc1cc(N2CCOCC2)c(OCC)cc1NC(C)C(=O)N1CCC(C)CC1` (centres undefined)?
APE1 inh: 1%; BLM helicase inh: -2%; KAT2A inh: -3%; L3MBTL1 inh: 2%; KDM4E inh: 11µM*; RECQ1 inh: -6%

Results for CC(=O)NC(c1ccco1)c1ccc2cccnc2c1O (centres undefined) ?
APE1 inh: 2%; BLM helicase inh: 0%; KAT2A inh: -2%; L3MBTL1 inh: inconclusive; KDM4E inh: 25µM*; RECQ1 inh: inactive

Results for CO/N=C1/[C@H]2O[C@@H]2[C@@H](O)[C@H]2[C@H]1CCn1c(=O)n(-c3ccccc3)c(=O)n12 ?
APE1 inh: 9%[12.4 µM]; BLM helicase inh: 2%[12.4 µM]; RECQ1 inh: inactive[11.5 µM]

Results for COc1ccc(Nc2cc(O)c3ncccc3c2)cc1 ?
APE1 inh: 8%; KAT2A inh: -12%; L3MBTL1 inh: 32µM*

How did C=CCNC(=S)Nc1ccc2nsnc2c1 do in these assays?
APE1 inh: -3%; BLM helicase inh: -6%; KAT2A inh: 4%; L3MBTL1 inh: -4%; KDM4E inh: inconclusive; RECQ1 inh: 3%

How did CN(C)S(=O)(=O)c1cccc(NC(=S)N/N=C/c2cc(Br)ccc2O)c1 do in these assays?
APE1 inh: 1%; BLM helicase inh: 4%; KAT2A inh: -24%; L3MBTL1 inh: 10µM*; KDM4E inh: 10µM*; RECQ1 inh: -16%

Results for N=C1/C(=C\c2ccc(-c3ccc(C(=O)O)cc3)o2)C(=O)N=C2SC=C(c3ccccc3)N12 ?
APE1 inh: -12%; BLM helicase inh: 5%; KAT2A inh: -2%; KDM4E inh: inconclusive; RECQ1 inh: inconclusive

Results for CCSC1=N/C(=C\c2ccc(-c3ccccc3[N+](=O)[O-])o2)C(=O)S1 ?
APE1 inh: inconclusive; BLM helicase inh: 0%; KAT2A inh: -22%; L3MBTL1 inh: -26%; KDM4E inh: inconclusive; RECQ1 inh: 2%

Results for N#Cc1c(=O)c2nc(NCc3ccccc3)ncc2n2ccccc12 ?
APE1 inh: 0%; BLM helicase inh: -4%; KAT2A inh: -5%; KDM4E inh: inconclusive; RECQ1 inh: inactive

Results for N#C/C(=C\c1ccc(O)c(O)c1)C(=O)NCCCCc1ccccc1 ?
APE1 inh: inconclusive; BLM helicase inh: inconclusive; KAT2A inh: inconclusive; KDM4E inh: 4.5µM*; RECQ1 inh: 10µM*

What do the screens show for `CC(=O)Nc1ccc(-c2cn3cc(C)ccc3n2)cc1`?
APE1 inh: -7%; BLM helicase inh: 1%; KAT2A inh: 4%; L3MBTL1 inh: 3%; KDM4E inh: inconclusive; RECQ1 inh: -3%

How did COc1ccc2ccccc2c1C1CC(=O)N2CN(C)CSC2=C1C#N (centres undefined) do in these assays?
APE1 inh: -1%; BLM helicase inh: -1%; KAT2A inh: 22µM*; L3MBTL1 inh: -1%; KDM4E inh: inconclusive; RECQ1 inh: -4%

What do the screens show for `CCOC(=O)CCCCC(=O)c1[nH]c(=O)[nH]c1CSc1nc(C)cc(=O)[nH]1`?
APE1 inh: -3%; BLM helicase inh: -3%; KAT2A inh: 0%; L3MBTL1 inh: 7.9µM*; KDM4E inh: 11%; RECQ1 inh: inactive

Results for CCOC(=O)c1c(N)sc(=S)c2c1CCC2 ?
APE1 inh: 35µM*; BLM helicase inh: -27%; KAT2A inh: -4%; L3MBTL1 inh: inconclusive; KDM4E inh: inconclusive; RECQ1 inh: inconclusive

Bioassay records as filed in PubChem BioAssay.
